# Results reported in PMC5540273 (PLoS ONE, 2017).
# Columns and labels:
# Conditions in all cases: concentration: 1 μM, replicates: in singlicate; n = 1
# EIF2AK1 = system: EIF2AK1
# EPHA1 = system: EPHA1
# EPHA2 = system: EPHA2
# EPHA3 = system: EPHA3
# EPHA4 = system: EPHA4
# EPHA5 = system: EPHA5
# EPHA6 = system: EPHA6
# EPHA7 = system: EPHA7
# EPHA8 = system: EPHA8
# EPHB1 = system: EPHB1
# EPHB2 = system: EPHB2
# EPHB3 = system: EPHB3
# EPHB4 = system: EPHB4
# EPHB6 = system: EPHB6
# ERBB2 = system: ERBB2
# ERBB3 = system: ERBB3
# ERBB4 = system: ERBB4
# ERK1 = system: T1, ERK1
# T1 construct: gene MAPK3
# ERK2 = system: T2, ERK2
# T2 construct: gene MAPK1
# ERK3 = system: T3, ERK3
# T3 construct: gene MAPK6
# 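Also: KINOMEscan kinase panel screen.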
SMILES,%Inh (EIF2AK1) [%],%Inh (EPHA1) [%],%Inh (EPHA2) [%],%Inh (EPHA3) [%],%Inh (EPHA4) [%],%Inh (EPHA5) [%],%Inh (EPHA6) [%],%Inh (EPHA7) [%],%Inh (EPHA8) [%],%Inh (EPHB1) [%],%Inh (EPHB2) [%],%Inh (EPHB3) [%],%Inh (EPHB4) [%],%Inh (EPHB6) [%],%Inh (ERBB2) [%],%Inh (ERBB3) [%],%Inh (ERBB4) [%],%Inh (ERK1) [%],%Inh (ERK2) [%],%Inh (ERK3) [%]
Fc1ccc(Nc2nccc(-c3c(-c4ccc(Cl)cc4)nn4ncccc34)n2)cc1F [GW829058],0,13,3,27,12,24,15,8,9,20,17,15,14,23,21,36,0,6,28,0
O=C(Nc1n[nH]c2nc(-c3ccco3)c(Br)cc12)c1ccc(CN2CCCC2)cc1.O=C(O)[C@H](O)[C@@H](O)C(=O)O [SB-742352],0,3,0,0,100,0,100,0,7,6,47,0,0,95.7,0,0,27,0,0,0
Nc1nccc2scc(-c3ccc4c(c3)CCN4C(=O)Cc3cc(F)ccc3F)c12 [GSK2587663],0,11,17,0,12,0,25,6,20,7,10,34,27,59,14,0,46,3,0,4
CCCc1ccc(S(=O)(=O)NC2CCN(c3ccnc(Nc4ccc(OC)cc4)n3)C2)cc1 (centres unmarked) [GSK1379737],0,15,0,0,0,0,12,0,7,0,10,5,7,31,36,0,24,0,0,79
COc1cc2ncnc(Nc3ccc(OCc4ccccc4Br)c(Cl)c3)c2cc1OC.Cl [GI261590],0,8,14,0,3,15,7,4,17,12,5,22,31,26,96.5,29,100,0,16,0
CCC(CC)(CC)n1cnc2c(N)ncnc21 [SKF-97620],30,0,100,11,15,0,16,22,23,9,0,18,0,9,20,46,32,0,0,0
Clc1cc(Nc2ncnc3cc[nH]c23)ccc1OCc1ccccn1,3,11,12,0,24,14,27,1,0,1,15,21,25,35,100,24,73,0,18,0
Fc1cccc(COc2ccc(Nc3ncnc4nn5ccccc5c34)cc2Cl)c1 [GW689066],0,11,12,0,0,0,9,0,0,4,0,16,0,1,98.2,27,95.2,0,0,0
Nc1nc(-c2cccnc2)c(-c2ccnc3ccccc23)s1 [GW684083],0,0,21,12,4,0,8,0,9,6,0,17,11,28,51,20,8,11,4,0
COC(=O)c1c(-c2ccccc2)c2cc(Cl)ccc2c(=O)n1Cc1ccc(S(C)(=O)=O)cc1,10,0,8,6,20,4,34,1,7,6,18,24,0,0,0,0,29,0,3,0
